The record followed here is PubChem BioAssay (EPA / NIEHS).

Results filed as inconclusive are left out. The source made the active and inactive calls. The calls were made as follows: active = hit-call score of the fitted dose curve at least 0.9, where 1 is the maximum; inconclusive = response in the unintended direction; inactive = score below 0.9.

The nature of one assay: Tanguay_ZF_120hpf_SWIM_legacy: (Legacy) Oregon State University Tanguay Lab 120 Hour Post-fertilization zebrafish Assay for Swim Bladder Malformation (AID 2283654).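 Also: swim bladder malformation in each larva scored yes or no under brightfield.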 The method, boiled down:
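Static waterborne exposure of single dechorionated Tropical 5D zebrafish embryos, 6–120 hpf, 28C, 0.64% DMSO final. Read-out: swim bladder malformation, present/absent, relative to DMSO negative control; trimethyltin chloride 5uM served as positive control.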
As for `CC[C@H]1CC[C@H](NCc2cc3c(cc2OC)[C@H]2C[C@H]2C(=O)N3C)[C@H](c2ccccc2)N1`, the call was inactive. Same read-out and setting: to `CC1(C)C(=O)N(Br)C(=O)N1Br` belongs “inactive”.

For the molecule `C1=CCCC=CCCC=CCC1`, the call was inactive.

Turning to `CCOC(=O)COc1ccc2c(c1)CC(NCC(O)c1cccc(Cl)c1)CC2` (stereo not given), the molecule was called inactive. Same read-out and setting: as for `C1N2CN3CN1CN(C2)C3`, the entry is “inactive”. Same read-out and setting: as for `COc1ccc(-n2nc(C(F)F)cc2-c2ccc(S(C)=O)cc2)cc1` (stereo not given), the entry is “inactive”; as for `CC(C)CCCCCCCOC(=O)CCCCC(=O)OCCCCCCCC(C)C`, “inactive”. Turning to `CCCCC(CC)COC(=O)c1ccc(C(=O)OCC(CC)CCCC)cc1` (stereo not given), the call was inactive.

Regarding `Fc1ccccc1[C@@H](F)COC1CCC(Nc2ncnc3[nH]ncc23)CC1` (stereo not given in full), the molecule was called inactive. The same measure, in the same setting: as for `CC(C)(O)c1coc(S(=O)(=O)NC(=O)Nc2c3c(cc4c2CCC4)CCC3)c1`, the entry is “inactive”; as for `CCc1cc(SCc2sc(-c3ccc(C(F)(F)F)cc3)nc2CN2CCN(c3ccc(OC)cc3)CC2)ccc1OCC(=O)O`, “inactive”.

Turning to `CCCC(=O)OCC`, the call was inactive. The same measure, in the same setting: to `Nc1nc2ncc(CNc3ccc(C(=O)N[C@@H](CCC(=O)O)C(=O)O)cc3)nc2c(=O)[nH]1` belongs “inactive”; to `COc1ccc2sc(C(=O)Nc3nnn[nH]3)c(OC(C)C)c2c1`, “inactive”; to `COCCOCCOCCOC`, “inactive”.

Turning to `Clc1nc(Cl)c(Cl)c(Cl)c1Cl`, the molecule was called inactive. As for `COCCOc1cc2cc(C(=O)NC3CCN(C(C)C)CC3)n(CC(=O)Nc3ccc(Cl)cn3)c2cn1`, the molecule was called inactive. On the same count and under the same terms, as for `CNS(=O)(=O)c1cc(C(=O)N2CCC(CCN3C4CCC3CC(n3c(C)nc5ccccc53)C4)(c3cccc(F)c3)CC2)c(Cl)cc1F` (stereo not given), the entry is “inactive”. Still for that read-out and setting: as for `CCOC(=O)CC(CC(=O)OCC)(OC(C)=O)C(=O)OCC`, the entry is “inactive”. As to `CCCCC(CC)COC(=O)CCCCCCCCC(=O)OCC(CC)CCCC` (stereo not given), the molecule was classed as inactive.

The nature of the next assay: Tanguay_ZF_120hpf_TRUN_legacy: (Legacy) Oregon State University Tanguay Lab 120 Hour Post-fertilization zebrafish Assay for Truncated Body (AID 2283655). The method, boiled down:
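Single dechorionated zebrafish embryos received test chemical from 6 hpf in 0.64% DMSO, kept at 28C. At 120 hpf, brightfield inspection noted any truncated body.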
Regarding `CC(C)=CCC/C(C)=C\CO`, the call was inactive. Turning to `CC(=O)OC[C@H]1O[C@@](COC(C)=O)(O[C@H]2O[C@H](COC(C)=O)[C@@H](OC(C)=O)[C@H](OC(C)=O)[C@H]2OC(C)=O)[C@@H](OC(C)=O)[C@@H]1OC(C)=O`, the molecule was classed as inactive. Same read-out and setting: to `Cc1ccc(O)cc1` belongs “inactive”; to `CC[C@H]1OC(=O)[C@H](C)[C@@H](O[C@H]2C[C@@](C)(OC)[C@@H](O)[C@H](C)O2)[C@H](C)[C@@H](O[C@@H]2O[C@H](C)C[C@H](N(C)C)[C@H]2O)[C@](C)(O)C[C@@H](C)C(=O)[C@H](C)[C@@H](O)[C@]1(C)O`, “inactive”; to `CCN(C(=O)c1cc(C)cc(OC[C@H](C)Nc2ccncc2)c1)C(C)C`, “inactive”.

In the case of `O=c1[nH]c2ccc(S(=O)CCN3CCC(Cc4ccc(F)cc4)CC3)cc2o1` (stereo not given), the call was inactive.

A short description of another assay: Tanguay_ZF_120hpf_NC_legacy: (Legacy) Oregon State University Tanguay Lab 120 Hour Post-fertilization zebrafish Assay for Notochord and Tail Malformation (AID 2283656). The method, boiled down: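 Binary notochord-distortion calls, made by brightfield inspection, form the read-out; activity is fitted in the positive direction against DMSO. Exposure ran statically from 6 to 120 hpf at 28C with 0.64% DMSO.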
With `CC[C@H]1CC[C@H](NCc2cc3c(cc2OC)[C@H]2C[C@H]2C(=O)N3C)[C@H](c2ccccc2)N1`, the result was inactive. On the same count and under the same terms, as for `CC1(C)C(=O)N(Br)C(=O)N1Br`, the entry is “inactive”; as for `O=C(NS(=O)(=O)/C=C/c1ccccc1)c1ccc(F)cc1Cl`, “inactive”; as for `CC(C)=CCC/C(C)=C\CO`, “inactive”. On the same count and under the same terms, to `C1=CCCC=CCCC=CCC1` belongs “inactive”; to `C1N2CN3CN1CN(C2)C3`, “inactive”. The same measure, in the same setting: as for `COc1ccc(-n2nc(C(F)F)cc2-c2ccc(S(C)=O)cc2)cc1` (stereo not given), the entry is “inactive”; as for `CC(=O)OC[C@H]1O[C@@](COC(C)=O)(O[C@H]2O[C@H](COC(C)=O)[C@@H](OC(C)=O)[C@H](OC(C)=O)[C@H]2OC(C)=O)[C@@H](OC(C)=O)[C@@H]1OC(C)=O`, “inactive”; as for `Cn1cnc([N+](=O)[O-])c1Sc1ncnc2nc[nH]c12`, “inactive”. For `CCOC(=O)c1ccc(C2CCC(NC[C@H](O)COc3ccc(O)c(NS(C)(=O)=O)c3)CC2)cc1` (stereo not given in full), the molecule was classed as inactive. On the same count and under the same terms, to `CC(C)CCCCCCCOC(=O)CCCCC(=O)OCCCCCCCC(C)C` belongs “inactive”; to `Cc1ccc(O)cc1`, “inactive”.

Regarding `CCCCC(CC)COC(=O)c1ccc(C(=O)OCC(CC)CCCC)cc1` (stereo not given), the molecule was called inactive. As for `Fc1ccccc1[C@@H](F)COC1CCC(Nc2ncnc3[nH]ncc23)CC1` (stereo not given in full), the result was inactive. The same measure, in the same setting: as for `CC[C@H]1OC(=O)[C@H](C)[C@@H](O[C@H]2C[C@@](C)(OC)[C@@H](O)[C@H](C)O2)[C@H](C)[C@@H](O[C@@H]2O[C@H](C)C[C@H](N(C)C)[C@H]2O)[C@](C)(O)C[C@@H](C)C(=O)[C@H](C)[C@@H](O)[C@]1(C)O`, the entry is “inactive”. On the same count and under the same terms, to `CCc1cc(SCc2sc(-c3ccc(C(F)(F)F)cc3)nc2CN2CCN(c3ccc(OC)cc3)CC2)ccc1OCC(=O)O` belongs “inactive”; to `CC(C)CC(C)(O)C#CC(C)(O)CC(C)C` (stereo not given), “inactive”. Regarding `CCN(C(=O)c1cc(C)cc(OC[C@H](C)Nc2ccncc2)c1)C(C)C`, the call was inactive.

Turning to `CCCC(=O)OCC`, the call was inactive. Still for that read-out and setting: to `COc1ccc2sc(C(=O)Nc3nnn[nH]3)c(OC(C)C)c2c1` belongs “inactive”; to `COCCOCCOCCOC`, “inactive”; to `Clc1nc(Cl)c(Cl)c(Cl)c1Cl`, “inactive”.

For the molecule `CNS(=O)(=O)c1cc(C(=O)N2CCC(CCN3C4CCC3CC(n3c(C)nc5ccccc53)C4)(c3cccc(F)c3)CC2)c(Cl)cc1F` (stereo not given), the outcome was inactive. In the case of `CCCCC(CC)COC(=O)CCCCCCCCC(=O)OCC(CC)CCCC` (stereo not given), the outcome was inactive.
